The source of these data is PubChem BioAssay (NCI).

The structures appear in SMILES notation. The panel holds about 83,000 compounds, 20% with a hit somewhere; the sample as a whole holds those more often.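 48-hour exposure, single concentration, 96-well plates; percent growth endpoint where 0 means no net growth. Active: below 10.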 A number with no mark means an inactive call. Activity calls are given as the source filed them.

Holding throughout (experiment): NCI-60 one-dose screen, 48 h (100 = growth as untreated, 0 = no growth, -100 = all killed)
Holding throughout (conditions): 10 µM

The test system of test [1] is HCT-15 colon.
The subject of test [2] is HT29 colon.
The test system of test [3] is SNB-75 CNS.
The test system of test [4] is SNB-19 CNS.
Test [5] has as its system U251 CNS.
In test [6] the test system is PC-3 prostate.
In test [7] the test system is SK-MEL-5 melanoma.
Test [8] relates to UACC-62 melanoma.
The test system of test [9] is LOX IMVI melanoma.
In test [10] the test system is SK-MEL-28 melanoma.
Test [11] concerns SK-MEL-2 melanoma.
The subject of test [12] is EKVX NSCLC.
The subject of test [13] is SN12C renal.
Test [14] relates to UO-31 renal.
For test [15], the system named is TK-10 renal.
In test [16] the test system is ACHN renal.
Test [17] deals with CAKI-1 renal.
In test [18] the test system is A498 renal.
The subject of test [19] is CCRF-CEM leukemia.
In test [20] the test system is MOLT-4 leukemia.

With `CO[C@@H]1CSS[C@H]1Cn1nc(-c2ccc(Oc3ccccc3)cc2)c2c(N)ncnc21`, the growth was 66.9% in test [1]; 51.1% in test [2]; 113% in test [3]; 71.8% in [4]; 60% in test [5]; 51.7% in [6]. Moreover, the growth was 25.7% in test [7]; -11.1% (active) in test [8]; 53.7% in test [9]; -0.701% (active) in test [10]; 64.7% in test [11]; 42.8% in test [12]. In addition, the growth in test [13] is 73.9%; in [14], 27.2%; in test [15] it was 45.5%; in test [16], 68.2%; in test [17] it was 47.6%; in test [18] it was 67%. The growth in test [19] was 10.7%; in test [20], 14%.

Turning to `O=C(Nc1nc2ccc([N+](=O)[O-])cc2s1)Nc1cc(Cl)ccc1I`, the growth in test [1] is -58.2% (active); in test [2], -42.2% (active); in [3], -42% (active); in test [4], 4.09% (active); in [5], -23.5% (active); in test [6] it was -14.7% (active). In addition, the growth was -94.3% (active) in test [7]; -54.1% (active) in test [8]; -82.4% (active) in test [9]; -52.7% (active) in test [10]; -62.1% (active) in test [11]; -23.7% (active) in test [12]. Moreover, the growth in test [13] was -16.8% (active); in test [14], -18.3% (active); in test [15], -4.54% (active); in test [16], -3.53% (active); in test [17], -24.7% (active); in test [18], -16.8% (active). The results for the growth in test [19] and in test [20] were -36.8% (active) and -44.6% (active), respectively.

For `CC(=O)C1=C(C)NC(SCC(=O)Nc2ccc(S(=O)(=O)Nc3cc(C)on3)cc2)=NC1c1ccccc1` (stereo not given), the growth in test [1] is 96.3%; in test [2], 110%; in test [3] it was 102%; in test [4], 102%; in test [5], 103%; in test [6], 109%. The growth in [7] was 101%; in [8] it was 97.1%; in test [9], 92.8%; in test [10] it was 110%; in [11], 119%; in [12] it was 101%. Besides, the growth in test [13] is 111%; in test [14] it was 89.2%; in [15] it was 112%; in test [16] it was 106%; in test [17], 99.8%; in [18], 109%. Moreover, the growth in test [19] was 98%; in test [20], 109%.

`CCOC(=O)CNC(=O)CN(Cc1ccccc1)C(=O)[C@@]1(C)CCC[C@]2(C)[C@H]3CC4C(C(C)C)=C[C@]3(CC[C@H]21)[C@@H]1C(=O)CCC(=O)[C@H]41`: the growth is 17.6% in test [1]; 41.1% in test [2]; 86.2% in test [3]; 81.1% in test [4]; 63.8% in [5]; 35.3% in test [6]. Further, the growth in test [7] is 68.6%; in test [8], 38.9%; in [9], -75.1% (active); in [10], 62.7%; in test [11] it was 47.4%; in test [12] it was 66.2%. In addition, the growth was 50% in test [13]; 47.9% in test [14]; 98.1% in test [15]; 52.9% in test [16]; 81.3% in test [17]; 120% in [18]. Further, the growth in test [19] was 16.4%; in test [20], 15.8%.

With `CN1CCN(Cc2ccc(C(=O)Nc3cccc(Nc4ccc5c(O)cccc5n4)c3)cc2C(F)(F)F)CC1`, the growth in [1] is -25.4% (active); in [2], -50.8% (active); in test [3], 33.1%; in [4], -64.3% (active); in test [5], -35.3% (active); in test [6] it was 10.8%. Also, the growth was -100% (active) in [7]; -79.9% (active) in [8]; -100% (active) in [9]; -95% (active) in [10]; -75.9% (active) in test [11]; -45.6% (active) in [12]. The growth in test [13] is 1.56% (active); in test [14] it was -20.2% (active); in [15], -21% (active); in test [16], -23.4% (active); in test [17], -38.3% (active); in [18] it was -33.2% (active). For the same molecule, the growth in test [19] is 5.12% (active); in test [20], -2.84% (active).

Take `CC1(c2ccccc2)NC(=O)N(CC(=O)Nc2ccc(C(=O)/C=C/c3ccc(Cl)cc3)cc2)C1=O` (stereo not given): the growth in test [1] is -61.4% (active); in test [2], -46.9% (active); in test [3], 37.5%; in test [4] it was 30.9%; in test [5], -71.7% (active); in test [6] it was 9.23% (active). Further, the growth in test [7] is -60.9% (active); in test [8] it was 1.17% (active); in test [9], -100% (active); in test [10], 15.8%; in [11], 34%; in [12], 30.3%. Also, the growth was 19.4% in [13]; 22.7% in test [14]; 67.9% in [15]; 13.4% in test [16]; 21.4% in test [17]; 76.7% in test [18]. The growth is 7.4% (active) in test [19] and -4.5% (active) in test [20].

For the molecule `CCCn1c(=O)c2[nH]c(-c3ccc(OCc4nc5ccc(C(F)(F)F)cc5[nH]4)cc3)nc2n(CCC)c1=O`, the growth in test [1] was 23.1%; in test [2], 62%; in test [3] it was 84.6%; in test [4], 71.5%; in test [5], 37.6%; in test [6], 33.2%. The growth in test [7] is 37.1%; in [8], 6.48% (active); in [9], 35.5%; in test [10] it was 58.4%; in test [11], 66.8%; in test [12], 53.2%. Besides, the growth was 53.5% in test [13]; 52.1% in test [14]; 96.2% in test [15]; 64.7% in test [16]; 43.6% in test [17]; 51.1% in [18]. For the same molecule, the growth in test [19] was 35.3%; in [20] it was 11.5%.
